High-throughput results deposited in PubChem by several laboratories.
Rows were chosen to be rich in hits. Some 3.1% of all compounds tested hit in one or more screens of this group.
Mcl1 Noxa PPI = Mcl-1/Noxa binding inhibitors, primary screen, biochemical, TR-FRET, 1536-well. Induced myeloid leukemia cell differentiation protein Mcl-1 (Homo sapiens), Q07820. TR-FRET Mcl-1/Noxa peptide binding, 2 h. inhibition, % at 21.7 µM. 1.5% of 220,000 active. AID 1022, 2008;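 active = compounds that cut the protein-peptide binding signal by more than 50% relative to plate controls in a single-dose test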;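 note: His-tagged Mcl-1 with rhodamine Noxa BH3 peptide and terbium anti-His antibody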
Mcl1 Bid PPI = Mcl-1/Bid binding inhibitors, primary screen, biochemical, TR-FRET, 1536-well. TR-FRET Mcl-1/Bid-Dy647 peptide binding. inhibition, % at 21.7 µM. 0.97% of 220,000 active;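 active = compounds that cut the binding signal by more than half at the single screening dose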;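 note: His-tagged Mcl-1 with europium anti-His antibody binding Bid BH3 peptide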
NCF1 inh = p47phox/p22phox peptide binding inhibitors, primary screen, biochemical, uHTS, NADPH oxidase regulatory subunit; Neutrophil cytosol factor 1 (Homo sapiens), P14598; AID 1274, 2008; inhibition, % at 24.7 µM; 0.53% of 220,000 active; fluorescence polarization, 2 h;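 active = inhibition above about 30%, limit read from the data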
Target sequence (P14598 whole entry, looked up): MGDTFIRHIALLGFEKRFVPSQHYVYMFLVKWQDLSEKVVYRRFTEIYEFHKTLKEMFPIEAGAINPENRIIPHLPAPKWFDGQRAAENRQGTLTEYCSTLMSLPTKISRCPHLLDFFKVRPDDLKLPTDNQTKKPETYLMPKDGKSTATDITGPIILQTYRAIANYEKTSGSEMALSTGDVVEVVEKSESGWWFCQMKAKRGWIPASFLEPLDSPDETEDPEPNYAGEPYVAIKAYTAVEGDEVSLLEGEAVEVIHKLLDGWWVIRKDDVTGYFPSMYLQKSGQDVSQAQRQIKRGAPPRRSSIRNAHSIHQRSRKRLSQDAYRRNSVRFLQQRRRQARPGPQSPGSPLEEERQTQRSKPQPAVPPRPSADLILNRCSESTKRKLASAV
14-3-3 Bad PPI = inhibitors of 14-3-3 zeta/Bad binding, primary screen, biochemical, TR-FRET, bovine 14-3-3 zeta; inhibition, % at 21.7 µM; 0.71% of 220,000 active; TR-FRET 14-3-3zeta/Dy647-pBad peptide displacement, 1 h; 14-3-3 protein zeta/delta (Bos taurus), P63103;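 active = inhibition above about 70%, limit read from the data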
Mcl-1 Bim block = inhibitors of Bim peptide binding to Mcl-1, primary screen, biochemical, bead-based flow cytometry, multiplex | 0.1% of 190,000 active | Bim peptide-Mcl-1 binding | Induced myeloid leukemia cell differentiation protein Mcl-1 (Homo sapiens), Q07820 | AID 1009, 2008 | inhibition, % at 10 µM; in the data active = inhibition above about 40%
Each line names hits and unclear results; the compound was inactive in the other large screens; [ ] = remark or other dose.

O=C(Nc1nc(-c2cccnc2)cs1)c1cccc([N+](=O)[O-])c1	Mcl1 Noxa PPI 63, 14-3-3 Bad PPI 79
CC(C)c1ccc2[nH]c3nc(SCC(=O)N4CCOCC4)nnc3c2c1	none
Cc1cc(NC(=O)CCCn2cc([N+](=O)[O-])cn2)n(Cc2ccc(F)cc2)n1	none
O=S(=O)(c1ccccc1)N1CCN(Cc2ccccc2C(F)(F)F)CC1	Mcl1 Bid PPI 83, 14-3-3 Bad PPI 79
O=C(Nc1ccc(Cl)c([N+](=O)[O-])c1)c1cnccn1	Mcl1 Noxa PPI 64
CCOc1cc(S(=O)(=O)Nc2ccc(Cl)cn2)ccc1F	none
Cc1ccc(C(=O)NCc2n[nH]c(=S)n2-c2ccccc2)cc1[N+](=O)[O-]	none
COc1ccc(CNC(NC(=O)c2ccccc2)(C(F)(F)F)C(F)(F)F)cc1	none
COc1cccc(OCc2cc(/C=N/Nc3ccc(C(=O)O)cc3)ccc2OC)c1	Mcl1 Noxa PPI 67 (no result: Mcl-1 Bim block)
CC(O)c1nc2ccccc2n1CCCOc1ccccc1 (stereo not drawn)	none (no result: Mcl-1 Bim block)
COc1cccc(-c2nnc3sc(-c4ccccc4)nn23)c1	none
Clc1ccc(-c2c(C3=NCCCN3)nnn2-c2ccc(Cl)cc2)cc1	none (no result: Mcl-1 Bim block)
O=C(NCCc1ccccc1)C1CCN(Cc2ccccc2F)CC1	none
C/C(=N\NC1=NCCN1)c1ccc(N)c([N+](=O)[O-])c1	none (no result: Mcl-1 Bim block)
Cc1ccccc1CN1CCN(Cc2ccccc2C(F)(F)F)CC1	14-3-3 Bad PPI 75
COc1ccc2c(c1)nc(SCC(=O)c1ccc(Br)s1)n2C	14-3-3 Bad PPI 84
CN(C)c1ccc(C=NCCC2(O)CCOC(C)(C)C2)cc1 (stereo not drawn)	none
Cn1c(-c2ccc(F)cc2)cnc1NCc1ccccc1	none
O=C(CN1CCCCC1)Nc1c2c(nc3ccccc13)N(c1ccccc1)CC2	14-3-3 Bad PPI 71
CCC1=NNc2cccc3c(OC)ccc1c23	Mcl1 Noxa PPI 78.1, NCF1 inh 138.3
Cc1ccc(C(=O)Nc2cccc([N+](=O)[O-])c2)cc1S(=O)(=O)Nc1ccc(C(=O)O)cc1	NCF1 inh 60
Cc1ccc(NC(=O)CSc2nc3ccccc3c3nc4ccccc4n23)cc1	Mcl1 Bid PPI 62
O=C(NCN1C(=O)C2C3C=CC(C3)C2C1=O)Nc1ccccn1 (stereo not drawn)	none
COc1cc(/C=C(\C#N)c2[nH]nc(N)c2C#N)cc(OC)c1O	Mcl1 Noxa PPI 56
O=C(NCc1nc2ccccc2[nH]1)C1CCCCC1	NCF1 inh 78
N=C1/C(=C/c2cccn2Cc2ccc(Cl)cc2)C(=O)N=C2SC=CN12	Mcl1 Bid PPI 54
CCN(CC)c1cc(C)c2cc(NC(=O)c3ccc(Br)o3)ccc2n1	Mcl1 Noxa PPI 60
CCC(Oc1ccccc1)C(=O)NCc1ccc(S(N)(=O)=O)cc1 (stereo not drawn)	none
CCOc1cc(/C=C2/C(=N)N3C=CSC3=NC2=O)ccc1OCCCOc1ccccc1C	Mcl1 Bid PPI 57
O=C(/C=C/c1ccco1)NC1=NCCS1	none
COC(=O)CSc1nc2cc(OC)ccc2n1C	none (no result: Mcl-1 Bim block)
COc1ccc(N2CCC(CNC(=O)Nc3ccc(Cl)cc3)C2)cc1 (stereo not drawn)	Mcl1 Noxa PPI 76
CCn1c2ccccc2c2cc(NC(=O)c3ccc(=O)oc3)ccc21	none (no result: Mcl-1 Bim block)
CC1=NOC(=O)/C1=C\c1ccc(-c2cc(Cl)ccc2Cl)o1	Mcl1 Noxa PPI 53
O=[N+]([O-])c1cc(/C=N/Nc2nc3ccccc3[nH]2)c(O)cc1O	Mcl1 Noxa PPI 74.7
O=C1CCCCCCC1Sc1ccccc1[N+](=O)[O-] (stereo not drawn)	none
CC(=O)Nc1ccc(S(=O)(=O)NCCc2ccc(S(N)(=O)=O)cc2)cc1	none
CCCCCC(=O)NC(=S)Nc1ccc2oc(=O)ccc2c1	Mcl1 Noxa PPI 56
CCOc1ccc(C(=O)Nc2cc(-c3nc4ccccc4[nH]3)ccc2C)cc1[N+](=O)[O-]	14-3-3 Bad PPI 75.4
COc1cc(SC)ccc1C(=O)N1CCN(c2ccccc2)CC1	Mcl1 Noxa PPI 82.3
COc1cc(C=O)ccc1OS(=O)(=O)c1ccc(NC(C)=O)cc1	Mcl1 Bid PPI 53.2
